High-throughput results (PubChem)
An excerpt weighted towards active compounds, which were near 4.7% of everything screened.
ATXN viability: Viability Counterscreen for Primary qHTS for Inhibitors of ATXN expression; S2 cells (HEK-293 line with an ATXN2-luciferase reporter) viability, CellTiter-Fluor protease fluorescence, 24 h; Potency, µM (titrated, usually from 56.7 µM), actives largely listed as cytotoxic; actives 0.49% (n = 400,000); AID 651635, 2014; also: nearly all actives have a fitted effect of over 40% in size
D3 ag: qHTS of D3 Dopamine Receptor Agonist: qHTS. D(3) dopamine receptor (Homo sapiens), P35462. D3R DiscoveRx beta-arrestin cells, luminescence, 90 min. max activation, %. actives 0.58% (n = 410,000). AID 652048, 2013; in the data active = max activation above about 30%
Target sequence (P35462 whole entry, looked up): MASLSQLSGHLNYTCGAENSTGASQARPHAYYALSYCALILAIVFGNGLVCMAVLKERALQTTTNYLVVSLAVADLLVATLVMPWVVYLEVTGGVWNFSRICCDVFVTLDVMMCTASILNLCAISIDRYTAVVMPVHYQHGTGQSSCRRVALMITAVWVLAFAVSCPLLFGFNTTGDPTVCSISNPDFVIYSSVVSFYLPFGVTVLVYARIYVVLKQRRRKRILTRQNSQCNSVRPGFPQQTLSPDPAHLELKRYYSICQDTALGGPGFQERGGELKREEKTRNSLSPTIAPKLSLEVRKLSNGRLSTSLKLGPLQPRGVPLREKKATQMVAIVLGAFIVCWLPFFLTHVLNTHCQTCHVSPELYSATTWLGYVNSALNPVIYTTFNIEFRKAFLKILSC
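Agonist-mode cell screen: cells plated at 1500/well and incubated overnight at 37 °C, then exposed to library compounds for 90 min at 37 °C. Detection reagent was added for 30–60 min at room temperature, and luminescence was read.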
HepG2 tox: qHTS for Inhibitors of TGF-b: Cytotox Counterscreen. HepG2 CAGA-GFP viability, ATP luminescence, 18 h. Potency, µM (top dose mostly 46.1 µM), actives largely listed as cytotoxic. actives 0.76% (n = 410,000). AID 588856, 2011
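HepG2 CAGA-GFP cells (1000/well, DMEM with 1% FBS) received compound, then TGF-beta at 500 pg/mL final, and were incubated 18 hours at 37 degrees C. Viability was read by CellTiter-Glo luminescence. Media-only wells were set as complete cell-killing and DMSO as no toxicity.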
DRD3 antagonist: qHTS of D3 Dopamine Receptor Antagonist: qHTS; max response, negative = inhibition, %; AID 652054, 2013; D3R cells, DiscoveRx beta-arrestin luminescence, antagonist mode; active compounds read low; actives 2.5% (n = 360,000); D(3) dopamine receptor (Homo sapiens), P35462; in the data active = max response below about -50%; inconclusive = no clear call, values can overlap the other calls
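Cells expressing the human receptor were seeded at 1500 cells/well, incubated overnight at 37 degrees C in 5% CO2, then exposed to library compounds with dopamine controls for 90 minutes at 37 degrees C before luminescent detection.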
ATXN2 expr inh: Primary qHTS for Inhibitors of ATXN expression; HEK-293 ATXN2-luciferase reporter, luminescence, 24 h; Potency, µM (series often up to 57 µM), hits mostly inhibitors; actives 0.72% (n = 360,000); also: nearly all actives have a fitted effect of over 55% in size
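ATXN2-luciferase reporter cells (luciferase flanked by upstream and downstream ATXN2 gene portions) were treated 24 h at 37 °C with compounds at up to 57 uM. SteadyGlo luminescence gave expression; GF-AFC fluorescence gave viability.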
TGFb inhibitor: qHTS for Inhibitors of TGF-b. AID 588855, 2011. actives 1.2% (n = 410,000). HepG2 CAGA-GFP TGF-b/SMAD3 reporter, GFP fluorescence, 18 h; TGF-beta stimulated, 500 pg/mL final. Potency, µM (titrated, usually from 46.1 µM), hits mostly inhibitors; also: nearly all actives have a fitted effect of over 65% in size
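Inhibition of TGF-beta-driven CAGA-GFP reporter expression in HEPG2 cells is measured by cellular GFP fluorescence after 18 h stimulation with 500 pg/mL recombinant TGF-beta in 1% FBS medium at 37 degrees C.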
Large screens that a line does not name were inactive; ! = repeats disagree. Unless noted, calls follow the shape of the dose curve; as a rule, active = well fitted curve in the direction sought with a large enough effect; inconclusive = small, poorly fitted or top-dose-only effect, or another doubt; inactive = no such curve, though single readings can be large; an effect the other way counts as inactive or inconclusive.

CCCCN(C(=O)C1CC(=O)N(c2ccc3c(c2)OCCO3)C1)c1c(N)n(CCCC)c(=O)[nH]c1=O (centres undefined)	none
N=c1n(CCN2CCCCC2)c2ccccc2n1CC(O)COc1ccc(Cl)cc1Cl (centres undefined)	HepG2 tox 10µM, TGFb inhibitor 7.08µM (no result: ATXN viability, DRD3 antagonist, ATXN2 expr inh)
CCCOc1ccc(-c2cccc(NS(=O)(=O)c3cc(OC)ccc3OC)c2)nn1	none (no result: DRD3 antagonist)
Clc1ccccc1CSC1=NCCCN1	none
C#CCC(Cc1cnc2nc(N)nc(N)c2n1)c1ccc(C(=O)N[C@@H](CCC(=O)O)C(=O)O)cc1 (some centres undefined)	ATXN viability inconclusive, ATXN2 expr inh 0.54µM (no result: HepG2 tox, DRD3 antagonist, TGFb inhibitor)
CCOC(=O)c1cc2c(=O)n3ccccc3nc2n(CC2CCCO2)c1=NC(=O)c1ccccc1OCC (centres undefined)	none (no result: ATXN viability, DRD3 antagonist)
CC(C)COc1ccc(C(=O)Nc2scc(-c3ccc(Br)cc3)c2C(=O)OC(C)C)cc1	none (no result: ATXN viability, DRD3 antagonist, ATXN2 expr inh)
Cc1cccc(OCCOc2ccccc2C=C(C#N)C#N)c1	ATXN viability inconclusive, DRD3 antagonist inconclusive, TGFb inhibitor 10µM
COc1ccc2ccccc2c1/C=N/NC(=O)c1cccc(Br)c1	none
Cc1ccc(F)c(S(=O)(=O)NC(=O)C2(C)CCN2C(=O)c2cccc3ccccc23)c1 (centres undefined)	D3 ag 72
C=CCNCCOc1ccccc1-c1ccccc1	DRD3 antagonist -63.8
CCCN1CCN(CCCNC(=O)c2ccc3nc(N4CCC(C)CC4)sc3c2)CC1	DRD3 antagonist inconclusive
CC1CN(CCOCCSc2ccc(Cl)cc2)CC(C)O1 (centres undefined)	DRD3 antagonist -64 (no result: ATXN viability, ATXN2 expr inh)
CCCn1c2ccccc2c2cnn(CC(=O)N3CCN(c4ccccc4)CC3)c(=O)c21	TGFb inhibitor inconclusive (no result: ATXN viability, DRD3 antagonist, ATXN2 expr inh)
COc1ccc(-c2ccc(SC)nn2)cc1	HepG2 tox 7.1µM, ATXN2 expr inh inconclusive
CCCN(Cc1cccs1)C(=O)Nc1ccc(Br)cc1F	none (no result: DRD3 antagonist)
CCN1CCOC(=O)C1CC(=O)Nc1cccc(OC)c1 (centres undefined)	none (no result: DRD3 antagonist)
CCC(C)NCCOc1ccc(Br)cc1 (centres undefined)	DRD3 antagonist -68, ATXN2 expr inh inconclusive
COc1ccc(-c2nc3cnccn3c2NCc2ccccc2)cc1SC1CCCCC1	D3 ag 40, ATXN2 expr inh inconclusive, TGFb inhibitor inconclusive (no result: ATXN viability)
C[n+]1ccc(/C=C/c2ccc(F)cc2)c2ccccc21	none (no result: ATXN viability, D3 ag, DRD3 antagonist, ATXN2 expr inh)
OC1(c2ccc(F)cc2)CCN(Cc2nnnn2Cc2cccs2)CC1	DRD3 antagonist -86
CCCCNc1c(-c2ccc(OC)c(SC3CCCCC3)c2)nc2cnccn12	D3 ag 45, HepG2 tox 11µM, ATXN2 expr inh inconclusive, TGFb inhibitor inconclusive (no result: ATXN viability)
CN(C)c1nc2ccc(OCCN3CCCCC3)cc2s1	ATXN viability inconclusive, DRD3 antagonist -68
CCOC(=O)/C(C#N)=C1/C=CN(c2ccc(C)cc2)C=N1	none
CCC1CCCCN1CCCNC(=O)c1ccc2c(c1)N(Cc1cccc(C)c1)C(=O)c1ccccc1S2(=O)=O (centres undefined)	ATXN2 expr inh inconclusive, TGFb inhibitor inconclusive (no result: DRD3 antagonist)
CCC[C@@H]1C[C@@H](C(=O)N[C@@H]([C@H]2O[C@H](SC)[C@H](O)[C@@H](O)[C@H]2O)[C@H](C)Cl)N(C)C1	none (no result: HepG2 tox, DRD3 antagonist, ATXN2 expr inh, TGFb inhibitor)
CCC(C)NC(=O)c1ccccc1NC(=O)c1ccc(CSc2ccccc2)cc1 (centres undefined)	HepG2 tox 16µM, TGFb inhibitor inconclusive
CN1CCN(c2nc(C#N)cc(-c3ccccc3)n2)CC1	DRD3 antagonist -74
Fc1ccc(CN2CCCN(Cc3nc(-c4ccc5c(c4)OCO5)no3)CC2)cc1	ATXN viability inconclusive (no result: ATXN2 expr inh)
Cc1cc(C(=O)NCCc2ccc(Cl)cc2)c2c(C)nn(-c3ccccc3)c2n1	none (no result: DRD3 antagonist)
CN(C)C(CNC(=O)c1ccc(C(=O)c2ccccc2)cc1)c1ccccc1 (centres undefined)	DRD3 antagonist -57
CCOC(=O)C(=CNc1cc(C)ccc1C)C(=O)OCC	none
O=C(CCCC(=O)Nc1cccnc1)Nc1cccnc1	none
Cc1cccc(/C=C/C(=O)c2ccc(NC3=NCCCS3)cc2)c1	ATXN viability 10µM, DRD3 antagonist -57, TGFb inhibitor inconclusive (no result: ATXN2 expr inh)
COc1cc(/C=C2/SC(=Nc3ccc(O)cc3)NC2=O)cc(OC)c1O	none
Cc1sc2ncnc(N3CCCCC3)c2c1C	none
Cc1ccc(OC(=O)c2oc3ccc(F)cc3c2C)c(C)c1	ATXN viability 18µM, ATXN2 expr inh inconclusive
CC1(C(=O)Nc2cccc(C(F)(F)F)c2)Cc2c(-c3ccc4c(c3)OCO4)ccnc2O1 (centres undefined)	DRD3 antagonist -59, TGFb inhibitor inconclusive
O=C(N/N=C/c1ccc([N+](=O)[O-])o1)c1sc2ccccc2c1Cl	ATXN viability 32µM, TGFb inhibitor inconclusive (no result: ATXN2 expr inh)
O=C(C[n+]1csc2ccccc21)c1ccccc1	none (no result: ATXN viability, D3 ag, DRD3 antagonist, ATXN2 expr inh)
CCOC(=O)CSC1=NC(=O)/C(=C/c2ccc(OC)cc2)S1	ATXN viability 7.9µM, ATXN2 expr inh 7.1µM, TGFb inhibitor inconclusive
Cc1cnc(-n2ncc(C(=O)NCc3ccncc3)c2C2CC2)nc1-c1cccs1	none (no result: D3 ag, HepG2 tox, DRD3 antagonist, ATXN2 expr inh, TGFb inhibitor)
CCOC(=O)c1ccc2c(c1)n(CC)c(/C=C/Nc1ccccc1)[n+]2CC	ATXN viability 11.2µM, DRD3 antagonist inconclusive, ATXN2 expr inh inconclusive
Cc1ccc(C)c(S(=O)(=O)NC(C)C(=O)Nc2ccc(-c3nc4ccccc4s3)cc2)c1 (centres undefined)	ATXN viability inconclusive, D3 ag 51, TGFb inhibitor inconclusive
COc1ccc2c(C)c(CCC(=O)NCCc3ccccc3)c(=O)oc2c1	none (no result: DRD3 antagonist)
Cc1noc(-c2ccc(-c3noc(-c4ccc(Cl)cc4)n3)cc2)n1	none (no result: DRD3 antagonist)
O=C(CCCOc1ccccc1)Nc1nccs1	DRD3 antagonist -57.3
Cc1ccc(-c2ccc(/C=C3\C(=O)ON=C3c3ccccc3)o2)c([N+](=O)[O-])c1	ATXN viability 35µM, ATXN2 expr inh inconclusive
CCOc1ccccc1NC(=O)CCCc1nc(-c2ccccc2Cl)no1	none (no result: DRD3 antagonist)
O=C(CSc1nnc2n(C3CCCC3)c(=O)c3ccccc3n12)N1CCCCCC1	D3 ag 34.3, TGFb inhibitor inconclusive
Cc1cc(C)cc(C(=O)NC(CC(N)=O)c2ccc(N3CCC(Br)CC3)c([N+](=O)[O-])c2)c1 (centres undefined)	D3 ag 32.0, TGFb inhibitor inconclusive
